The source of these data is PubChem BioAssay (NCATS).

For experiment [1], the target named is Metallo-beta-lactamase type 2 (Klebsiella pneumoniae) (UniProt C7C422). Nature of the experiment: qHTS to identify inhibitors of the New Delhi Metallo-beta-lactamase (NDM): assay validation screen against the NCATS LOPAC Collection (AID 1794843).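 Also: nitrocefin turnover by NDM-1 measured as 485 nm absorbance at plateau; series mostly up to about 38 µM.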 Summed up: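 NDM-1 at 2 nM final in 50 mM HEPES pH 7.0, 1 uM ZnSO4, 0.01% Tween20, preincubated with LOPAC compounds pinned in DMSO; 50 uM nitrocefin (stock) added. Hydrolysis read as absorbance at 485 nm in the plateau phase.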
In general terms: qHTS replaces the single test concentration by a dilution series.

Experiment [2] deals with Glutathione peroxidase 1 (Homo sapiens) (UniProt P07203). The experiment can be described thus: Primary qHTS Assay for Inhibitors of Recombinant Selenoprotein Glutathione Peroxidase 1 (GPX1) (AID 1845191). Also: nearly all actives have a fitted effect of over 65% in size. Summed up:
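10 nM GPX1 + cpd, 30 min RT; start w/ 1 mM GSH, 0.5 mM cumene hydroperoxide, 0.5 mM NADPH, 100 nM GR, 0.01% BSA; buffer 50 mM Tris-HCl pH 7.5, 2 mM EDTA, 150 mM NaCl; Fl 340/450, 0 & 15 min.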

The target in experiment [3] is Phospholipid hydroperoxide glutathione peroxidase GPX4 (Homo sapiens) (UniProt P36969). Nature of the experiment: Primary qHTS Assay for Inhibitors of Recombinant Selenoprotein Glutathione Peroxidase 4 (GPX4) (AID 1845192). Also: nearly all actives have a fitted effect of over 65% in size. Also: potency is read from the fitted curve at half-maximal effect. The essentials: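 NADPH consumption, followed by fluorescence at 340/450 nm between 0 and 15 min, reports GPX4 activity via coupled glutathione reductase (100 nM). Enzyme 200 nM was pre-exposed to compound 30 min; 0.5 mM cumene hydroperoxide and 1 mM GSH served as substrates.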

Experiment [4] in a line: Quantitative High-Throughput drug screen in 47 multiple myeloma cell lines against the NCATS MIPE library collection: FR4_PLB cell viability assay (AID 1918924; also: nearly all actives have a fitted effect of over 35% in size; also: potency is read from the fitted curve at half-maximal effect). Summed up: (§1)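 Primary qHTS used for cherry-picking: cells at 500/well, library compounds for 48 h (37C, 5% CO2), luminescent ATP assay.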
The nature of experiment [5]: Quantitative High-Throughput drug screen in 47 multiple myeloma cell lines against the NCATS MIPE library collection: Delta47_JCRB cell viability assay (AID 1918925; also: nearly all actives have a fitted effect of over 45% in size; also: potency is read from the fitted curve at half-maximal effect). The essentials:
(§2)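 Myeloma cells (500 per well) were exposed to MIPE 4.0 compounds by pin transfer and incubated 48 hours at 37C, 5% CO2. Viability was read as ATP by CellTiter-Glo luminescence, normalised to DMSO (100%) and media-only (0%) wells.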

A short description of experiment [6]: Quantitative High-Throughput drug screen in 47 multiple myeloma cell lines against the NCATS MIPE library collection: EJM_DSMZ cell viability assay (AID 1918926; also: nearly all actives have a fitted effect of over 30% in size; also: potency is read from the fitted curve at half-maximal effect). Summed up:
as §2

The nature of experiment [7]: Quantitative High-Throughput drug screen in 47 multiple myeloma cell lines against the NCATS MIPE library collection: AMO1_DSMZ cell viability assay (AID 1918927; also: nearly all actives have a fitted effect of over 30% in size; also: potency is read from the fitted curve at half-maximal effect). Summed up: as §2
Experiment [8] is described as follows: Quantitative High-Throughput drug screen in 47 multiple myeloma cell lines against the NCATS MIPE library collection: ARP1_JJKsccF8 cell viability assay (AID 1918928; also: nearly all actives have a fitted effect of over 40% in size; also: potency is read from the fitted curve at half-maximal effect). Summed up: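 Myeloma cells at 500 per well in 1536-well format treated with MIPE 4.0 library by pin transfer for 48 h at 37C, 5% CO2. Viability from ATP luminescence (CellTiter-Glo), normalized to DMSO (100%) and media-only (0%) wells.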

Experiment [9] can be described thus: Quantitative High-Throughput drug screen in 47 multiple myeloma cell lines against the NCATS MIPE library collection: ARD_JJKsccE7 cell viability assay (AID 1918929; also: potency is read from the fitted curve at half-maximal effect). The essentials:
as §2

Experiment [10] can be described thus: Quantitative High-Throughput drug screen in 47 multiple myeloma cell lines against the NCATS MIPE library collection: Karpas620_DSMZ cell viability assay (AID 1918959). Also: nearly all actives have a fitted effect of over 30% in size. Also: potency is read from the fitted curve at half-maximal effect. The essentials: as §1
Experiment [11] can be described thus: NCATS anti-infectives library activity on the primary C. elegans qHTS viability assay (AID 1745855; calls by dose curve; also: potency is read from the fitted curve at half-maximal effect). Summed up:
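Viability is taken from GFP fluorescence of PE254-GFP-FLuc C. elegans imaged by laser cytometry over 7 days. Ten L1 worms per well grow at 21 °C on TOP10 E. coli capsules with titrated compound; levamisole marks toxicity.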

Experiment [12] in a line: Primary fluorescence-based thiol-reactive (MSTI) qHTS assay for identification of artifact compounds. (AID 1845221).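 Also: series mostly up to about 54 µM; thiol-reactive compounds lower the probe fluorescence signal; nearly all actives have a fitted effect of over 65% in size.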 Summed up:
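In PBS pH 7.4 with 2% DMSO, each compound met 4 uM MSTI for one hour at ambient temperature, shielded from light, before fluorescence detection.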

In experiment [13] the test system is Nanoluciferase (engineered Oplophorus gracilirostris luciferase). Nature of the experiment: Primary Nanoluciferase (NLuc) qHTS assay for identification of artifact compounds. (AID 1845222). Also: series mostly up to about 54 µM. Summed up: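 Compounds are pinned into diluted (1:55) conditioned medium of NLuc-expressing S16 cells and held 15 min at room temperature protected from light. Nano-Glo substrate follows, and luminescence is read 5 min later.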

Experiment [14] in a line: Primary redox qHTS assay for identification of artifact compounds. (AID 1845223). Summed up: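 Amplex Red (25 uM) and HRP (250 mU/mL) in HBSS, with compounds for 15 min, then 250 uM DTT for 30 min, room temperature, dark. Fluorescence 525/598 nm read; normalized to DMSO and 10 uM DA3003; Hill fit.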
For experiment [15], the target named is Luciferin 4-monooxygenase (Photinus pyralis) (UniProt P08659). The experiment can be described thus: Primary firefly luciferase (FLuc) qHTS assay for identification of artifact compounds. (AID 1845220). Also: nearly all actives have a fitted effect of over 60% in size. Summed up: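 Cell-free, 1536-well qHTS. Buffer pH 7.6 with 0.01% Tween-20 and 0.05% BSA; 10 uM D-luciferin, 10 uM ATP; 10 nM P. pyralis luciferase; luminescence after 5 min.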

Records with an inconclusive call do not appear. Calls of active or inactive are those of the source. Unless noted, calls follow the shape of the dose curve; as a rule, active = well fitted curve in the direction sought with a large enough effect; inconclusive = small, poorly fitted or top-dose-only effect, or another doubt; inactive = no such curve, though single readings can be large; an effect the other way counts as inactive or inconclusive.

Phospholipid hydroperoxide glutathione peroxidase GPX4 (Homo sapiens), sequence (P36969 whole entry, looked up): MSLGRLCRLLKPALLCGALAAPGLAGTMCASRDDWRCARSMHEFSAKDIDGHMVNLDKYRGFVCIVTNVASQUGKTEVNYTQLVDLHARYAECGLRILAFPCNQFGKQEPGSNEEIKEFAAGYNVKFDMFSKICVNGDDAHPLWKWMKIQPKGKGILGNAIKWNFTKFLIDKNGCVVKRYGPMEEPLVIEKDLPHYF
Glutathione peroxidase 1 (Homo sapiens), sequence (P07203 whole entry, looked up): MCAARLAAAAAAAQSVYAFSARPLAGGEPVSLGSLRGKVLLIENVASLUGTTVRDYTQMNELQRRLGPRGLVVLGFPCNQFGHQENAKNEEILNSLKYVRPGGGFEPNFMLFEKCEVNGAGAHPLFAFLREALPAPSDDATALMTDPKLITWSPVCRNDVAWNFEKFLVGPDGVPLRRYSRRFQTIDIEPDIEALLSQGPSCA
Metallo-beta-lactamase type 2 (Klebsiella pneumoniae), sequence (C7C422 whole entry, looked up): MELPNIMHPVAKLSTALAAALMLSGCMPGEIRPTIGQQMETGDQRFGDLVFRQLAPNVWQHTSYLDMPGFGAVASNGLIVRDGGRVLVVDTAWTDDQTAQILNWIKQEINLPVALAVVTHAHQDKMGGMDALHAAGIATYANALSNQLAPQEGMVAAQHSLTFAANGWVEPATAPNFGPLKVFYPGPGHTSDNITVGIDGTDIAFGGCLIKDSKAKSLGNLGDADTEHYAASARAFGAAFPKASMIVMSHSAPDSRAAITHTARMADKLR

In the case of `O=c1[nH]cnc2[nH]ncc12`, the call in experiment [1] was inactive. Besides, the Potency result in experiment [2], in experiment [3], in experiment [4], in experiment [5], in [6] and in experiment [7] was “inactive” throughout. Besides, the Potency entry in [8] and in experiment [10] was “inactive” each time. Besides, the Potency in experiment [9] is 23.5 µM (active).
On to `c1ccc([C@H]2CN3CCSC3=N2)cc1`, for which the Potency in [11] is 5.15 µM (active). The molecule was classed as inactive in experiment [1]. The Potency result in [2], in [3], in experiment [4], in experiment [6], in [7] and in experiment [8] was “inactive” each time. The Potency result in [9] and in [10] was “inactive” in each case.
On to `CC(C)(C)NCC(O)c1ccc(O)c(CO)c1` (stereo not drawn), for which the call in experiment [1] was inactive. Besides, the Potency entry in [2], in [3], in experiment [4], in experiment [5], in [6] and in experiment [7] was “inactive” each time. Moreover, in [10], the Potency entry was “inactive”. Moreover, the Potency in experiment [9] is 0.0526 µM (active).
With `Oc1ccc(C2CNCCc3c2cc(O)c(O)c3Cl)cc1` (stereo not drawn), the call in experiment [1] was inactive. For the same molecule, the Potency entry in experiment [2], in experiment [3], in experiment [4], in experiment [5], in [6] and in [7] was “inactive” throughout. Besides, the Potency entry in [9] and in [10] was “inactive” each time.
In the case of `O=C(O)COCCN1CCN(C(c2ccccc2)c2ccc(Cl)cc2)CC1` (stereo not drawn), in experiment [1], the outcome was inactive. The Potency entry in experiment [2], in experiment [3], in experiment [4], in experiment [9] and in experiment [10] was “inactive” throughout.
On to `Cc1cn[nH]c1`, for which the call in experiment [1] was inactive. Moreover, the Potency result in experiment [2] and in [3] was “inactive” in each case. In addition, the Potency is 0.0526 µM (active) in experiment [4], 0.296 µM (active) in experiment [5] and 0.105 µM (active) in experiment [6].
With `NC(N)=NC(=O)c1nc(Cl)c(N)nc1N`, the outcome in [1] was inactive. Further, the Potency result in experiment [2], in experiment [3], in experiment [6], in experiment [8] and in [10] was “inactive” in each case. Besides, the Potency in [5] is 8.33 µM (active); in experiment [7], 14.8 µM (active).
As to `O=C1CCC(N2C(=O)c3ccccc3C2=O)C(=O)N1` (stereo not drawn), in [1], the result was inactive. In addition, the Potency entry in experiment [2], in experiment [3], in [4], in [5], in experiment [6] and in [9] was “inactive” each time. In experiment [10], the Potency result is “inactive”. The Potency in [8] is 0.0662 µM (active).
As for `C#Cc1cccc(Nc2ncnc3cc(OCCOC)c(OCCOC)cc23)c1`, the Potency entry in [11], in experiment [2], in experiment [3] and in experiment [12] was “inactive” each time. The call in experiment [13] and in experiment [14] was inactive. In addition, the Potency in [4] is 16.6 µM (active); in [5], 4.18 µM (active); in [6], 6.62 µM (active); in experiment [7], 1.05 µM (active); in experiment [9], 5.9 µM (active); in [10] it was 4.69 µM (active).
On to `NS(=O)(=O)c1cc2c(cc1Cl)NC=NS2(=O)=O`, for which, in [1], the call was inactive. The Potency entry in experiment [2], in [3], in [4], in [7], in [8] and in experiment [9] was “inactive” in each case. Besides, the Potency result in experiment [10] is “inactive”.
For the molecule `NC[C@H](O)c1ccc(O)c(O)c1`, in [1], the molecule was classed as inactive. The Potency entry in experiment [2], in experiment [3], in experiment [5], in experiment [6], in experiment [7] and in [8] was “inactive” in each case. Moreover, the Potency entry in experiment [9] and in experiment [10] was “inactive” each time.
`Nc1nc2c(ncn2COCCO)c(=O)[nH]1`: the call in experiment [1] was inactive. Also, the Potency result in experiment [2], in [3], in experiment [4], in experiment [6], in [8] and in experiment [10] was “inactive” throughout.
Turning to `Clc1cccc(Cl)c1NC1=NCCN1`, the result in experiment [1] was inactive. Moreover, the Potency entry in experiment [2], in [3], in [5], in [6], in [7] and in experiment [8] was “inactive” in each case. Moreover, the Potency entry in [10] was “inactive”.
On to `Nc1ccc(S(=O)(=O)Nc2ccnn2-c2ccccc2)cc1`, for which the molecule was classed as inactive in [1]. In addition, the Potency result in experiment [2], in experiment [3], in [5], in [6], in [7] and in experiment [8] was “inactive” each time. For the same molecule, the Potency entry in experiment [9] and in experiment [10] was “inactive” throughout.
Take `CCOC(=O)N1CCC(=C2c3ccc(Cl)cc3CCc3cccnc32)CC1`: the result in experiment [1] was inactive. Besides, the Potency entry in experiment [2], in experiment [3] and in experiment [7] was “inactive” throughout. For the same molecule, the Potency in experiment [8] was 20.9 µM (active); in [9], 0.0017 µM (active).
As to `C/C(=C\C(=O)Nc1ccccc1C(=O)O)c1ccc2ccccc2c1`, the Potency entry in [2] was “inactive”. For the same molecule, in [3], the Potency was 18 µM (active).
Turning to `N=c1nc(N2CCCCC2)cc(N)n1O`, in [1], the molecule was classed as inactive. Also, the Potency entry in experiment [3], in experiment [4], in experiment [6], in [7], in [9] and in experiment [10] was “inactive” in each case.
Take `Nc1nc2ccc(OC(F)(F)F)cc2s1`: the call in [1] was inactive. For the same molecule, the Potency result in experiment [2], in experiment [3], in [6] and in experiment [10] was “inactive” in each case. The Potency in experiment [5] is 13.2 µM (active); in experiment [9], 16.6 µM (active).
For the molecule `CC(C)(N)C(=O)N[C@H](COCc1ccccc1)C(=O)N1CCC2(CC1)CN(S(C)(=O)=O)c1ccccc12`, the Potency result in experiment [2], in experiment [3], in [15], in experiment [12], in experiment [7] and in [9] was “inactive” throughout. Moreover, in experiment [10], the Potency result is “inactive”. In addition, the result in experiment [13] and in [14] was inactive. Moreover, the Potency in experiment [4] is 16.6 µM (active); in experiment [5] it was 7.43 µM (active).
Consider `CC(C)NCC(O)COc1ccc(COCCOC(C)C)cc1` (stereo not drawn), for which the call in experiment [1] was inactive. In addition, the Potency entry in [2], in experiment [3], in experiment [8] and in experiment [10] was “inactive” in each case.
Consider `CN(C(=O)c1ccc(F)cc1C(F)(F)F)C1CCN(c2nnc(-c3ccnn3C)c3ccccc23)CC1`, for which the Potency entry in experiment [2], in experiment [3], in experiment [15] and in experiment [12] was “inactive” each time. Moreover, the result in experiment [13] and in [14] was inactive.
On to `CCCS(=O)(=O)Nc1ccc(F)c(C(=O)c2c[nH]c3ncc(-c4ccc(Cl)cc4)cc23)c1F`, for which the Potency entry in experiment [2], in [3], in experiment [15], in experiment [12] and in experiment [10] was “inactive” in each case. Further, the call in experiment [13] and in [14] was inactive. In addition, the Potency in [5] is 8.33 µM (active).
In the case of `CCC(C)N(C)C(=O)c1cc2ccccc2c(-c2ccccc2Cl)n1` (stereo not drawn), the molecule was called inactive in [1]. Moreover, the Potency entry in experiment [3], in experiment [4], in [5] and in experiment [6] was “inactive” throughout. The Potency in [8] was 0.296 µM (active).
On to `CC(=O)Oc1ccccc1C(=O)O`, for which the outcome in experiment [1] was inactive. Also, the Potency entry in [3], in [4] and in experiment [8] was “inactive” throughout. The Potency in experiment [6] is 8.33 µM (active).
